Results as given in the supplement of paper PMC10849652.
The full data set covers some 7,900 targets. This sample favours those with a hit. About 0.6% of all pairs of compound and target were hits.

Legend:
Assay in all cases: log2 fold change, soluble protein after heating vs DMSO (PISA); higher = thermal stabilisation; K562 cells, 10 uM, 30 min; active = over 0.2 and 3.5 SD of the protein, either way, in both replicates (recomputed)
bafetinib = compound: Cc1ccc(NC(=O)c2ccc(CN3CC[C@H](N(C)C)C3)c(C(F)(F)F)c2)cc1Nc1nccc(-c2cncnc2)n1 [bafetinib]
Procedure, shortened: (§1)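 Soluble protein was defined as the supernatant after 21,000xg for 90 min. It came from K562 cells at 2×10^6 cells/mL given 10 μM compound for 30 min, heated in aliquots for 3 min across 48°C-58°C, pooled, and extracted in PBS with 0.5% NP-40 at 4°C, and was quantified by TMTpro 16plex LC-MS/MS with equalised channel sums. Thermal stability against control samples, from duplicates, is reported as log2 fold change.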

[1] = compound: Cc1cccc(CC(=O)N2CCc3c2ccc(-c2cn(C)c4ncnc(N)c24)c3F)n1
Procedure, shortened: as §1

nilotinib = compound: Cc1cn(-c2cc(NC(=O)c3ccc(C)c(Nc4nccc(-c5cccnc5)n4)c3)cc(C(F)(F)F)c2)cn1 [nilotinib]
Procedure, shortened: as §1

[2] = compound: Cc1nc(Nc2n[nH]c3c2CN(C(=O)N[C@H](CN(C)C)c2ccccc2)C3(C)C)c2sccc2n1
Procedure, shortened: as §1

dasatinib = compound: Cc1nc(Nc2ncc(C(=O)Nc3c(C)cccc3Cl)s2)cc(N2CCN(CCO)CC2)n1 [dasatinib]
Procedure, shortened: as §1

[3] = compound: Cc1ncc(-c2ccnc(Nc3ccc(S(C)(=O)=O)cc3)n2)n1C(C)C
Procedure, shortened: as §1

[4] = compound: Cn1cc(-c2ccc3c(c2)CCN3C(=O)Cc2cccc(C(F)(F)F)c2)c2c(N)ncnc21
Procedure, shortened: as §1

[5] = compound: Cn1cc(-c2ccc3nnc(C(F)(F)c4ccc5ncccc5c4)n3n2)cn1
Procedure, shortened: as §1

tipifarnib = compound: Cn1cncc1[C@@](N)(c1ccc(Cl)cc1)c1ccc2c(c1)c(-c1cccc(Cl)c1)cc(=O)n2C [tipifarnib]
Procedure, shortened: as §1

mubritinib = compound: FC(F)(F)c1ccc(/C=C/c2nc(COc3ccc(CCCCn4ccnn4)cc3)co2)cc1 [mubritinib]
Procedure, shortened: as §1

[6] = compound: NC(=O)Nc1cc(-c2cccc(F)c2)sc1C(=O)N[C@H]1CCCNC1
Procedure, shortened: as §1

[7] = compound: NC(=O)c1cnc(N[C@@H]2CCCC[C@@H]2N)nc1Nc1cccc(-n2nccn2)c1
Procedure, shortened: as §1

[8] = compound: NC1(c2ccc(-c3nc4ccn5c(=O)[nH]nc5c4cc3-c3ccccc3)cc2)CCC1
Procedure, shortened: as §1

[9] = compound: NCC(=O)Nc1ccc(-n2nc(C(F)(F)F)cc2-c2ccc3c(ccc4ccccc43)c2)cc1
Procedure, shortened: as §1

entinostat = compound: Nc1ccccc1NC(=O)c1ccc(CNC(=O)OCc2cccnc2)cc1 [entinostat]
Procedure, shortened: as §1

vorinostat = compound: O=C(CCCCCCC(=O)Nc1ccccc1)NO [vorinostat]
Procedure, shortened: as §1

citarinostat = compound: O=C(CCCCCCNC(=O)c1cnc(N(c2ccccc2)c2ccccc2Cl)nc1)NO [citarinostat]
Procedure, shortened: as §1

silmitasertib = compound: O=C(O)c1ccc2c(c1)nc(Nc1cccc(Cl)c1)c1ccncc12 [silmitasertib]
Procedure, shortened: as §1

[10] = compound: O=C1NC(=O)C(c2cnc3ccccn23)=C1c1cn2c3c(cc(F)cc13)CN(C(=O)N1CCCCC1)CC2
Procedure, shortened: as §1

[11] = compound: c1cc(OCCN2CCCCC2)cc(-c2n[nH]c3ccc(-c4nnc[nH]4)cc23)c1
Procedure, shortened: as §1

Measured: log2 fold change

BTBD6 (UniProt Q96KE9)
Sequence of UniProt Q96KE9 (Q96KE9 whole entry, looked up): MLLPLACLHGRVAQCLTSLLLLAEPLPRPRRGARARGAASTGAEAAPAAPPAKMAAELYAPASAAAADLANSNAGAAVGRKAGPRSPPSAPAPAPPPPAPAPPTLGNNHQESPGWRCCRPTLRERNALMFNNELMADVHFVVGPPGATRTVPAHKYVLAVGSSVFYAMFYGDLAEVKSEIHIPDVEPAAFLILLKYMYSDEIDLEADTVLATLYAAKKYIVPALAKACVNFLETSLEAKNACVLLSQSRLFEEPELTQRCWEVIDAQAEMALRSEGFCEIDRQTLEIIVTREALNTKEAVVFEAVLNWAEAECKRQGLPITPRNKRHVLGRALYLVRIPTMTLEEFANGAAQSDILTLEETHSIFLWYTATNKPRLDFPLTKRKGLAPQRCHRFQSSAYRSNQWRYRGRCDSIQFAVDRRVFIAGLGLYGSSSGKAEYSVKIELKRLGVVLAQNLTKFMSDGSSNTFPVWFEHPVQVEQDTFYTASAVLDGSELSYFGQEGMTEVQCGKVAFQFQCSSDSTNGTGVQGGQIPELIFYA
inactive: bafetinib -0.007 | [1] 0.011 | nilotinib 0.277 | [2] -0.044 | dasatinib 0.008 | [3] -0.098 | [4] 0.239 | [5] -0.003 | tipifarnib -0.121 | mubritinib 0.153 | [6] 0.054 | [7] 0.102 | [8] 0.469 | [9] 0.199 | entinostat -0.039 | vorinostat 0.081 | citarinostat 0.273 | silmitasertib -0.352 | [10] -0.011 | [11] 0.118

ATP13A2 (UniProt Q9NQ11)
Sequence of UniProt Q9NQ11 (Q9NQ11 whole entry, looked up): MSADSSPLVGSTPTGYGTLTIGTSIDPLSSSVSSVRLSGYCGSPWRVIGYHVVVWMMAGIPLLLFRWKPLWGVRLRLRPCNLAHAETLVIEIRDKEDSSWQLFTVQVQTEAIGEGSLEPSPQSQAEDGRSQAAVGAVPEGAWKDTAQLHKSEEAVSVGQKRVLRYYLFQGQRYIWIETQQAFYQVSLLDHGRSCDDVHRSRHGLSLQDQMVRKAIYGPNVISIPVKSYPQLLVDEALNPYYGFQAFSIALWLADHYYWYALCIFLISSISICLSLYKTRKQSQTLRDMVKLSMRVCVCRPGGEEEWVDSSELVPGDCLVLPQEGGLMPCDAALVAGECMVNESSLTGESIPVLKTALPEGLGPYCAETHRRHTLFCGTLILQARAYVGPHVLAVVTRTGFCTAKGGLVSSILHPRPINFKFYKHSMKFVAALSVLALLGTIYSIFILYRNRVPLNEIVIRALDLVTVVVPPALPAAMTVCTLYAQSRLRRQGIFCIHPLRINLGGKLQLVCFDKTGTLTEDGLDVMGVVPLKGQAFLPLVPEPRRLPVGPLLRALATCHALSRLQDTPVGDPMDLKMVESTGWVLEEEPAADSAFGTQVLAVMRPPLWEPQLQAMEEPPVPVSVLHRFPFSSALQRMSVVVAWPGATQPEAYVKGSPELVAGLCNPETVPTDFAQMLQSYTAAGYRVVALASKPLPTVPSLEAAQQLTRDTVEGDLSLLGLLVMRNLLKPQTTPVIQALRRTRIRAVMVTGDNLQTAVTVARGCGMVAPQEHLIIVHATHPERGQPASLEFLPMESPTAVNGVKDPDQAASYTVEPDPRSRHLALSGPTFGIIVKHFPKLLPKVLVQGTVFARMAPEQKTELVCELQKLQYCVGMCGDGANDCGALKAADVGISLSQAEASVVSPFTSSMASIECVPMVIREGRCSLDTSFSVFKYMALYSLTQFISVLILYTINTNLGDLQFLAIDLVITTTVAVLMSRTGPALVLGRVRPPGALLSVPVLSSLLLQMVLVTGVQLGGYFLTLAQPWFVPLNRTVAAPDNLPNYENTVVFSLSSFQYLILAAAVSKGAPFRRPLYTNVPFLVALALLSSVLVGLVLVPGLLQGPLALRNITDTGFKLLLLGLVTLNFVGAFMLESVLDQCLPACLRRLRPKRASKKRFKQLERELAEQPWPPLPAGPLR
inactive: bafetinib -0.002 | [1] 0.001 | nilotinib 0.01 | [2] 0.014 | dasatinib -0.007 | [3] 0.018 | [4] 0.045 | [5] 0.069 | tipifarnib 0.06 | mubritinib 0.108 | [6] 0.032 | [7] 0.01 | [9] 0.064 | entinostat -0.005 | vorinostat 0.005 | citarinostat -0.054 | silmitasertib 0.026 | [10] -0.052 | [11] -0.025
active: [8] -0.336

ARFGAP2 (UniProt Q8N6H7)
Sequence of UniProt Q8N6H7 (Q8N6H7 whole entry, looked up): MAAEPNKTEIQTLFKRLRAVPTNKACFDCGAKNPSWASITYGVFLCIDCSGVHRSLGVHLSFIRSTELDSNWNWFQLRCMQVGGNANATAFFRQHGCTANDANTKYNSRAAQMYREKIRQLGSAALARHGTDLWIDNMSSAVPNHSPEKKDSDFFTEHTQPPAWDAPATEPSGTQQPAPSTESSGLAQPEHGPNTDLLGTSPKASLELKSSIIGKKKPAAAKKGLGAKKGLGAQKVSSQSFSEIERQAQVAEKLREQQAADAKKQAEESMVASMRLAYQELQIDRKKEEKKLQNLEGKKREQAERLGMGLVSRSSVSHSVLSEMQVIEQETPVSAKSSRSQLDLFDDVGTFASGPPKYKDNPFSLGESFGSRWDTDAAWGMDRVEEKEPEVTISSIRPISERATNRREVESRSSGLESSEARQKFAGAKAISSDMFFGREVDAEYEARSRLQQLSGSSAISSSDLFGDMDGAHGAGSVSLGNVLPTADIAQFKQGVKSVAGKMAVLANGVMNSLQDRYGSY
inactive: bafetinib -0.006 | [1] -0.008 | nilotinib -0.045 | [2] -0.063 | dasatinib -0.096 | [3] 0.035 | [4] -0.024 | [5] -0.024 | tipifarnib -0.059 | mubritinib 0.041 | [6] -0.007 | [7] -0.097 | [8] -0.08 | [9] -0.014 | entinostat 0.037 | vorinostat -0.017 | citarinostat 0.015 | silmitasertib 0.017 | [10] -0.016 | [11] -0.035

AARSD1 isoform 3 (UniProt Q9BTE6)
inactive: bafetinib 0.009 | [1] 0.065 | nilotinib -0.013 | [2] -0.038 | dasatinib -0.062 | [3] 0.031 | [4] -0.004 | [5] 0.002 | tipifarnib 0.022 | mubritinib 0.064 | [6] -0.051 | [7] -0.008 | [9] -0.04 | entinostat 0.054 | vorinostat -0.113 | citarinostat 0.033 | silmitasertib 0.046 | [10] 0.008 | [11] 0.011
active: [8] -0.214

ARPP19 (UniProt P56211)
Sequence of UniProt P56211 (P56211 whole entry, looked up): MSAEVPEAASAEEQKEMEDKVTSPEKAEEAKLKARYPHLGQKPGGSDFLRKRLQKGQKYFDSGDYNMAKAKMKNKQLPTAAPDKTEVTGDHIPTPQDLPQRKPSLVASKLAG
inactive: bafetinib -0.057 | [1] 0.005 | nilotinib 0.02 | [2] -0.041 | dasatinib 0.045 | [3] -0.004 | [4] 0.033 | [5] -0.022 | tipifarnib -0.055 | mubritinib 0.002 | [6] -0.049 | [7] -0.075 | [8] -0.019 | [9] 0.046 | entinostat 0.027 | vorinostat -0.038 | citarinostat 0.1 | silmitasertib 0 | [10] 0.026 | [11] -0.051

AKAP8 (UniProt O43823)
Sequence of UniProt O43823 (O43823 whole entry, looked up): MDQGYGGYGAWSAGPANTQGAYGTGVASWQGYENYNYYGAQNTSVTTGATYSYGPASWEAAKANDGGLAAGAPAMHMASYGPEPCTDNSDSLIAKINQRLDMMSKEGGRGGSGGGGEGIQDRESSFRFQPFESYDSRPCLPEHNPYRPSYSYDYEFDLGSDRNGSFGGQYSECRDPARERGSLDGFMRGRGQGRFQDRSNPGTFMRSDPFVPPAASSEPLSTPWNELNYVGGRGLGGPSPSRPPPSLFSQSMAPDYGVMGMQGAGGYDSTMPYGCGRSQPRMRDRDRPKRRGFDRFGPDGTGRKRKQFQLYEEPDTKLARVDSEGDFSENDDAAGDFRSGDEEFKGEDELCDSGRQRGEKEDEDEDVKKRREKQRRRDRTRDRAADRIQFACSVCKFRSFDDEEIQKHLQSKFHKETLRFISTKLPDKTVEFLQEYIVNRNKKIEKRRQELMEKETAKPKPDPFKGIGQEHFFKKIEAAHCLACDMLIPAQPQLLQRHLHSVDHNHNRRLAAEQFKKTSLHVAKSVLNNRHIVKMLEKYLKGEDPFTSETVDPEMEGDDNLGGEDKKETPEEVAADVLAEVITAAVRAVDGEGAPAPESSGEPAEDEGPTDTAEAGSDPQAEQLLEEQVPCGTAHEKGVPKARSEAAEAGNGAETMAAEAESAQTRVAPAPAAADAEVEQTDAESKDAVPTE
inactive: bafetinib -0.051 | [1] -0.008 | nilotinib -0.001 | [2] -0.044 | dasatinib -0.155 | [3] -0.042 | [4] -0.007 | [5] -0.049 | tipifarnib 0.022 | mubritinib 0.028 | [6] -0.043 | [7] -0.037 | [8] 0.023 | [9] -0.012 | entinostat -0.024 | vorinostat 0.01 | citarinostat 0.002 | silmitasertib -0.13 | [10] -0.1 | [11] -0.043

AAMP (UniProt Q13685)
inactive: bafetinib 0.011 | [1] 0.014 | nilotinib 0.009 | [2] 0.005 | dasatinib 0.04 | [3] 0.012 | [4] -0.038 | [5] -0.028 | tipifarnib -0.026 | mubritinib 0.02 | [6] -0.006 | [7] -0.05 | [8] -0.005 | [9] -0.018 | entinostat -0.055 | vorinostat 0.015 | citarinostat -0.026 | silmitasertib 0.061 | [10] 0.059 | [11] -0.013

AAR2 (UniProt Q9Y312)
Sequence of UniProt Q9Y312 (Q9Y312 whole entry, looked up): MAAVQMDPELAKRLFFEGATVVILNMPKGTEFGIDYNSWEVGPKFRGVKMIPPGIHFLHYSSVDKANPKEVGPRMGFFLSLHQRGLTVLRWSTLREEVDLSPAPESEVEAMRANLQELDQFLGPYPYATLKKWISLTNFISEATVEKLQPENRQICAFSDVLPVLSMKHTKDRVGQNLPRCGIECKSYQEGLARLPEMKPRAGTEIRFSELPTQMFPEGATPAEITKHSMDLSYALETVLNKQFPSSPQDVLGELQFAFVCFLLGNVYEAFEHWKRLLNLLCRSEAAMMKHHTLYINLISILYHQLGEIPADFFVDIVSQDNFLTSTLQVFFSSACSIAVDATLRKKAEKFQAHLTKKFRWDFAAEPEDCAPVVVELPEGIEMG
inactive: bafetinib -0.019 | [1] -0.062 | nilotinib 0.058 | [2] 0.009 | dasatinib -0.006 | [3] 0.019 | [4] -0.079 | [5] -0.034 | tipifarnib 0.004 | mubritinib -0.036 | [6] -0.016 | [7] -0.015 | [8] 0.066 | [9] -0.034 | entinostat 0.026 | vorinostat 0.19 | citarinostat -0.009 | silmitasertib 0.035 | [10] 0.04 | [11] -0.067

AP2B1 isoform 2 (UniProt P63010)
active: [6] -0.225
inactive: bafetinib 0.024 | [1] -0.01 | nilotinib -0.019 | [2] 0.019 | dasatinib 0.035 | [3] -0.032 | [4] -0.029 | [5] 0.004 | tipifarnib -0.014 | mubritinib -0.01 | [7] 0.01 | [8] 0.037 | [9] 0.002 | entinostat 0 | vorinostat 0.01 | citarinostat 0.019 | silmitasertib 0.02 | [10] -0.202 | [11] -0.182

ACP2 (UniProt P11117)
Sequence of UniProt P11117 (P11117 whole entry, looked up): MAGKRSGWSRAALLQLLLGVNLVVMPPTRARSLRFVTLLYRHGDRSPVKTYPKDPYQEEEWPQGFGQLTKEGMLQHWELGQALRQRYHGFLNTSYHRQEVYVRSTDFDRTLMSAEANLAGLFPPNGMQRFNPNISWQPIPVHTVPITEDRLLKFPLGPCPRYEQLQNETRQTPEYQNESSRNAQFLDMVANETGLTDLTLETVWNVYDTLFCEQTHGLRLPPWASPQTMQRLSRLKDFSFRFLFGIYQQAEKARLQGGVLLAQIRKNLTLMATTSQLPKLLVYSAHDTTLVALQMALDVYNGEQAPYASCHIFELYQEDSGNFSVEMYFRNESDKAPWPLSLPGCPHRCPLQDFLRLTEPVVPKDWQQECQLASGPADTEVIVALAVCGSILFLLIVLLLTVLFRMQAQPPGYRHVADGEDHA
inactive: bafetinib -0.107 | [1] -0.06 | nilotinib 0.002 | [2] -0.006 | dasatinib 0 | [3] 0.02 | [4] 0.015 | [5] 0.03 | tipifarnib 0.061 | mubritinib -0.008 | [6] -0.014 | [7] 0.002 | [8] -0.124 | [9] 0.018 | entinostat -0.01 | vorinostat -0.003 | citarinostat 0.05 | silmitasertib 0.069 | [10] -0.052 | [11] -0.102

ABITRAM (UniProt Q9NX38)
Sequence of UniProt Q9NX38 (Q9NX38 whole entry, looked up): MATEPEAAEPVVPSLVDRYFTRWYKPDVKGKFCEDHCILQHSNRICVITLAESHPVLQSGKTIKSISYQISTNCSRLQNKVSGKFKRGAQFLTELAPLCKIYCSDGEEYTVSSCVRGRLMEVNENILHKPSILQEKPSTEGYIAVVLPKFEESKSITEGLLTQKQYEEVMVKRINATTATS
inactive: bafetinib 0.016 | [1] 0.116 | nilotinib -0.327 | [2] -0.146 | dasatinib -0.316 | [4] -0.004 | [5] 0.026 | tipifarnib -0.031 | mubritinib 0.046 | [6] -0.018 | [7] -0.12 | [8] -0.194 | [9] 0.008 | entinostat 0.008 | vorinostat -0.089 | citarinostat 0.046 | silmitasertib 0.094 | [10] -0.015 | [11] -0.006
active: [3] -0.442

ADD1 isoform 3 (UniProt P35611)
inactive: bafetinib -0.018 | [1] 0.068 | nilotinib 0.014 | [2] -0.02 | dasatinib 0.041 | [3] -0.093 | [4] 0.009 | [5] 0.014 | tipifarnib 0.015 | mubritinib 0.033 | [6] 0.03 | [7] -0.016 | [8] 0.034 | [9] -0.02 | entinostat -0.071 | vorinostat 0.01 | citarinostat 0.034 | silmitasertib -0.01 | [10] -0.06 | [11] 0.01

ADD2 (UniProt P35612)
inactive: bafetinib 0.012 | [1] 0.011 | nilotinib 0.022 | [2] -0.026 | dasatinib -0.033 | [3] -0.048 | [4] 0.029 | [5] 0.001 | tipifarnib 0.035 | mubritinib 0.011 | [6] 0.048 | [7] 0.039 | [8] 0.036 | [9] 0.024 | entinostat -0.038 | vorinostat 0.023 | citarinostat 0.024 | silmitasertib -0.054 | [10] -0.092 | [11] 0.013

ABHD17A isoform 2 (UniProt Q96GS6)
Sequence of UniProt Q96GS6 (Q96GS6 whole entry, looked up): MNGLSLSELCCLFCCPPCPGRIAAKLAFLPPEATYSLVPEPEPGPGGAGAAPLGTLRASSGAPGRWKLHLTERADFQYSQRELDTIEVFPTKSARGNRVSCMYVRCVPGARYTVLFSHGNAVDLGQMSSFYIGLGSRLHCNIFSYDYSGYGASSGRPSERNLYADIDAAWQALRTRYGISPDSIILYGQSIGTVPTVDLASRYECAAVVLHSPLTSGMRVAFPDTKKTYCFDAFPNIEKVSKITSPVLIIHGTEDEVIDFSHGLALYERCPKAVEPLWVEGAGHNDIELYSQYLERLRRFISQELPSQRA
inactive: bafetinib -0.051 | [1] 0.044 | nilotinib -0.054 | [2] 0.047 | dasatinib -0.023 | [3] 0.018 | [4] 0.028 | [5] 0.068 | tipifarnib -0.042 | mubritinib 0.061 | [6] 0.036 | [7] -0.119 | [8] -0.049 | [9] -0.078 | entinostat -0.104 | vorinostat -0.04 | citarinostat 0.036 | silmitasertib -0.02 | [10] 0.01 | [11] 0.051

BRAP (UniProt Q7Z569)
Sequence of UniProt Q7Z569 (Q7Z569 whole entry, looked up): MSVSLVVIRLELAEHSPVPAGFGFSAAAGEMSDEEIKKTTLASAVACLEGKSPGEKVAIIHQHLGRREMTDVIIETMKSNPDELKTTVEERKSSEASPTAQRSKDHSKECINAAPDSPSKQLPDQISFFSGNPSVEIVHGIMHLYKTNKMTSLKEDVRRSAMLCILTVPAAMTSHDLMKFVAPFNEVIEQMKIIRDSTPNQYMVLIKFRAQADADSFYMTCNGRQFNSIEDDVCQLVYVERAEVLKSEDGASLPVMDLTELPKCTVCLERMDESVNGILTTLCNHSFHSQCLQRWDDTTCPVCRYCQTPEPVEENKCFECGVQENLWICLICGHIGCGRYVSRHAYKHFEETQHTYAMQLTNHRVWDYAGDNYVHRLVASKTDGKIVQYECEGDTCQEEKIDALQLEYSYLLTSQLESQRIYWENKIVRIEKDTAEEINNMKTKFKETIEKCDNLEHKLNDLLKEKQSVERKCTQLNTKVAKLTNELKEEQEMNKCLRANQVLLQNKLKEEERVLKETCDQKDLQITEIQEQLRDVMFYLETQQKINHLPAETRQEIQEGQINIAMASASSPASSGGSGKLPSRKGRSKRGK
inactive: bafetinib 0.026 | [1] 0.017 | nilotinib -0.087 | [2] -0.186 | dasatinib -0.097 | [3] -0.116 | [4] -0.067 | [5] -0.066 | tipifarnib -0.04 | mubritinib 0.056 | [6] 0.056 | [7] -0.063 | [8] -0.113 | [9] -0.015 | entinostat 0.003 | vorinostat 0.069 | citarinostat 0.037 | silmitasertib 0.073 | [10] 0.124 | [11] 0.064

AP2A1 (UniProt O95782)
active: [6] -0.38 | [10] -0.275 | [11] -0.227
inactive: bafetinib 0.052 | [1] 0.024 | nilotinib -0.008 | [2] -0.008 | dasatinib 0.045 | [3] -0.079 | [4] -0.007 | [5] -0.066 | tipifarnib -0.051 | mubritinib -0.011 | [7] 0.061 | [8] 0.041 | [9] 0.026 | entinostat -0.002 | vorinostat 0.038 | citarinostat 0.005 | silmitasertib 0.047
